Here are results for 6 molecules from PubChem BioAssay.

Test [1] has as its target Albumin (Bos taurus) (UniProt P02769). The test is described as follows: compounds binding labelled BSA control protein – biochemical, small-molecule microarray, Alexa647 label, 635/667 nm fluorescence, artefact control for SMM control protein annotation, profiling panel (AID 1118).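 Also: score merges 667 nm emission intensity and signal-to-noise per printed compound spot.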 To be noted: BSA-A647 binding, fluorescence 635 nm, higher = more signal.
Test [2] is described as follows: probe aXIP binding to arrayed compounds – biochemical, NeuroSMM set, 635/667 nm fluorescence, primary screen (AID 1119).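 Also: probe is the protein aXip251-270 applied at 1 µg/mL to compound-printed slides; binding of probe to printed compounds measured as 667 nm fluorescence plus signal to noise.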 The following applies: small-molecule microarray, higher = more signal, called active from +8 up or from −8 down.
Test [3] is described as follows: probe aNOTCH3 binding on compound microarray – biochemical, small-molecule microarray, 635/667 nm fluorescence, primary screen (AID 1120).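 Also: probe is a biotin-tagged antibody raised against NOTCH3 rather than NOTCH3 protein; score merges spot fluorescence near 667 nm with spot signal to noise.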 To be noted: higher = more signal.
The nature of test [4]: probe aNOTCH2 binding on compound microarray – biochemical, small-molecule microarray, 635/667 nm fluorescence, primary screen (AID 1121).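 Also: score merges feature fluorescence read at 667 nm with its signal to noise.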 The following applies: higher = more signal.
Test [5] deals with Carbonic anhydrase 2 (Homo sapiens) (UniProt P00918). The experiment in a line: compounds binding carbonic anhydrase 2 – biochemical, small-molecule microarray, Alexa647-labelled CAII, profiling panel (AID 1122). To be noted: CAII-A647 binding fluorescence, higher = more signal.
Test [6] is described as follows: COS7 lysate on small-molecule microarray, probe aHis, 635 nm (AID 1123).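 Also: z-score combines 667nm fluorescence intensity with signal-to-noise per printed compound spot.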 The following applies: COS7 cell lysate, fluorescence, higher = more signal.
Test [7] can be described thus: probe aLAP1 signal on lysate-treated microarray – cell lysate, small-molecule microarray, COS7 lysate, primary screen (AID 1124).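 Also: lysate comes from COS7 cells expressing LAP1 and is applied at 0.3 µg/mL; score merges spot fluorescence near 667 nm with signal-to-noise over triplicate slides.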 To be noted: probe aLAP1, fluorescence, higher = more signal.
The test system of test [8] is Sam68 (KHDRBS1). The test is described as follows: compounds binding KHDRBS1 protein – biochemical, small-molecule microarray, 635 nm fluorescence, primary screen (AID 1125).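 Also: score merges 667 nm channel intensity with signal to noise over triplicate slides.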 To be noted: higher = more signal.
For test [9], the system named is Chordin-like protein 2 (CHRDL2). The test is described as follows: compounds binding chordin-like 2 – biochemical, small-molecule microarray, 635 nm fluorescence, primary screen (AID 1126).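 Also: printed compound slides probed with Chrdl2 protein at 4 µg/mL for 1 h at 4 C; score merges 667 nm emission intensity with signal to noise over three replicate slides.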 The following applies: fluorescence 635 nm, higher = more signal.
Test [10] has as its target Concanavalin-A (Canavalia ensiformis) (UniProt P02866). The test is described as follows: compounds binding concanavalin A lectin – biochemical, small-molecule microarray, Alexa647 label, 635 nm, artefact control for SMM control protein annotation, primary screen (AID 1127).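 Also: z combines 667 nm emission intensity with signal-to-noise across three replicate slides.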 The following applies: ConA-A647 binding fluorescence, higher = more signal.
The nature of test [11]: compounds binding Alexa647 anti-His antibody – biochemical, small-molecule microarray, 635 nm fluorescence, artefact control for SMM control protein annotation, primary screen (AID 1128).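 Also: score merges feature fluorescence with signal-to-noise for each printed compound spot.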 The following applies: higher = more signal.
The subject of test [12] is Human papillomavirus type 1a E7 protein (residues 1-88). The experiment in a line: HPV1a E7 small-molecule binders, primary screen, biochemical, small-molecule microarray, residues 1-88, 635 nm (AID 1129). To be noted: small-molecule microarray binding, fluorescence 635 nm; higher = more signal.
The target of test [13] is Focal adhesion kinase 1 (Homo sapiens) (UniProt Q05397). The experiment in a line: PTK2 protein binding on printed compound slides – biochemical, small-molecule microarray, 635/667 nm fluorescence, BSA, DTT, primary screen (AID 1130).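 Also: composite of spot emission at 667 nm and signal to noise over triplicate slides.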 To be noted: 635 nm fluorescence, higher = more signal.
In test [14] the test system is Fibrinogen (Alexa647-labelled). The experiment in a line: Alexa647-fibrinogen binding to printed small molecules – biochemical, small-molecule microarray, 635/667 nm fluorescence, artefact control for SMM control-protein annotation, profiling panel (AID 1131).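 Also: z-score merges 667 nm fluorescence with per-spot signal-to-noise over triplicate slides.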 The following applies: fibrinogen-A647 binding fluorescence, higher = more signal.
The target of test [15] is Follistatin (Homo sapiens) (UniProt P19883). The experiment in a line: FST protein binding to printed compounds – biochemical, small-molecule microarray, 635/667 nm fluorescence, primary screen (AID 1132). The following applies: 635 nm fluorescence, higher = more signal.
The target in test [16] is Fibroblast growth factor 2 (Homo sapiens) (UniProt P09038). The test is described as follows: basic fibroblast growth factor binding to printed compounds – biochemical, small-molecule microarray, 635/667 nm fluorescence, primary screen (AID 1133). To be noted: FGF2, fluorescence 635/667, higher = more signal.
Test [17] can be described thus: JC-1 mitochondrial potential readout, lung cancer cells – cell-based, A549, JC-1 fluorescence, basal, 24 h, 100 nL, profiling panel (AID 1138).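 Also: A549 lung adenocarcinoma cells under basal conditions with no added stimulus; test concentration not given here.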 To be noted: higher = more signal.
For test [18], the system named is Lefty1. The test is described as follows: Lefty1 protein binding to printed compounds – biochemical, small-molecule microarray, 635/667 nm fluorescence, primary screen (AID 1139). The following applies: fluorescence 635/667, higher = more signal.
Test [19] concerns wheat germ agglutinin (Triticum aestivum), Alexa647-labelled. The test is described as follows: Alexa647-WGA lectin binding to printed small molecules – biochemical, small-molecule microarray, 635/667 nm fluorescence, artefact control for SMM control-protein annotation, profiling panel (AID 1140).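 Also: score merges 667 nm feature emission with signal to noise over triplicate slides.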 To be noted: WGA-A647 binding, 635 nm fluorescence, higher = more signal.
Test [20] has as its target Luciferin 4-monooxygenase (Photinus pyralis) (UniProt P08659). The experiment in a line: inhibition of purified Photinus pyralis luciferase – biochemical, luminescence, purified enzyme, 2006 set, primary screen (AID 1141).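 Also: cell-free assay with purified firefly luciferase at 100 ng per well in PBS; test concentration not given here.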 To be noted: purified firefly luciferase, SteadyGlo luminescence, 30 min; higher = more signal, called active from +8 up or from −8 down.

Calls of active or inactive are those of the source.

Sequence of Follistatin (Homo sapiens) (P19883 whole entry, looked up): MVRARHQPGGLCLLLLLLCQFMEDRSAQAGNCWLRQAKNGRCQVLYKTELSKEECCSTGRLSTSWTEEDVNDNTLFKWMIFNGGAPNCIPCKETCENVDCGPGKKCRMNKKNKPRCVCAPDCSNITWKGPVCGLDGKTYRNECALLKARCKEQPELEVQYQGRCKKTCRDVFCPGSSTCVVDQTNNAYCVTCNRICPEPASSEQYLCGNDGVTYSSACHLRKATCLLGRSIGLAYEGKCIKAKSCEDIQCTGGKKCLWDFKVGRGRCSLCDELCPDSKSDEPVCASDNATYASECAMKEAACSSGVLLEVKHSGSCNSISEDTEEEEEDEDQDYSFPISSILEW
Sequence of Concanavalin-A (Canavalia ensiformis) (P02866 whole entry, looked up): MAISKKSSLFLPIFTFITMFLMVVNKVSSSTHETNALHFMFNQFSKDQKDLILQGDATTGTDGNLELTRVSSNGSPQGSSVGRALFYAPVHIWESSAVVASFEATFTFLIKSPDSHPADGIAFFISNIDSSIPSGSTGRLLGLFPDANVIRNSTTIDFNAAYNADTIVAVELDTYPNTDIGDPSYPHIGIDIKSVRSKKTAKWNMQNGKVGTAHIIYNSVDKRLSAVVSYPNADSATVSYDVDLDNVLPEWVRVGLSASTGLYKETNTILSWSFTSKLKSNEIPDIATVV
Sequence of Focal adhesion kinase 1 (Homo sapiens) (Q05397 whole entry, looked up): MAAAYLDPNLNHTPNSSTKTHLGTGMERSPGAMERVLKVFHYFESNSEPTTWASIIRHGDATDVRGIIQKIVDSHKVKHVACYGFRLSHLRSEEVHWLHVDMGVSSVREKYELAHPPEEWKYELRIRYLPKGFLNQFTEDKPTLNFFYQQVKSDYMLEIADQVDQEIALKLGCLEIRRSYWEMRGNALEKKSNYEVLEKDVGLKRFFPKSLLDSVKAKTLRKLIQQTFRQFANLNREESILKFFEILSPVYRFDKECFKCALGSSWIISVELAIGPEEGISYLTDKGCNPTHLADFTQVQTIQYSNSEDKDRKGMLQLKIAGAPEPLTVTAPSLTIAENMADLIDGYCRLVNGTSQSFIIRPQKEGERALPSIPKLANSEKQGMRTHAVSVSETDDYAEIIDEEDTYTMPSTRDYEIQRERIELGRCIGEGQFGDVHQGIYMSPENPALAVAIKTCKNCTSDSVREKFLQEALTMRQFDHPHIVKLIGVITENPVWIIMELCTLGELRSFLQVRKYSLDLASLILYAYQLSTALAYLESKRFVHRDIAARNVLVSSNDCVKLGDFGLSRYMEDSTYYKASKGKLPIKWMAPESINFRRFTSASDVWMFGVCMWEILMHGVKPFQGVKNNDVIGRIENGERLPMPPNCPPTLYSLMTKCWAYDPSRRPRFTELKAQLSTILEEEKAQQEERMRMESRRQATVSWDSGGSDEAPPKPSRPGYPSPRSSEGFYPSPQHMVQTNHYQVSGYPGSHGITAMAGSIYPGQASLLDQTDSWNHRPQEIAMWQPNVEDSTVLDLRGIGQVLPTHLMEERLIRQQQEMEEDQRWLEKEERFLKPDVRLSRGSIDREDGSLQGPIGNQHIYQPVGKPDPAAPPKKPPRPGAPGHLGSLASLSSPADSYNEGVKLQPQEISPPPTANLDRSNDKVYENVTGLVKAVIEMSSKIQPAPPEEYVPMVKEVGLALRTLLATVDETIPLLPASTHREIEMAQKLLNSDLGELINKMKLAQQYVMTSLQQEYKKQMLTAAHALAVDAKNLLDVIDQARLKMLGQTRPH
Sequence of Albumin (Bos taurus) (P02769 whole entry, looked up): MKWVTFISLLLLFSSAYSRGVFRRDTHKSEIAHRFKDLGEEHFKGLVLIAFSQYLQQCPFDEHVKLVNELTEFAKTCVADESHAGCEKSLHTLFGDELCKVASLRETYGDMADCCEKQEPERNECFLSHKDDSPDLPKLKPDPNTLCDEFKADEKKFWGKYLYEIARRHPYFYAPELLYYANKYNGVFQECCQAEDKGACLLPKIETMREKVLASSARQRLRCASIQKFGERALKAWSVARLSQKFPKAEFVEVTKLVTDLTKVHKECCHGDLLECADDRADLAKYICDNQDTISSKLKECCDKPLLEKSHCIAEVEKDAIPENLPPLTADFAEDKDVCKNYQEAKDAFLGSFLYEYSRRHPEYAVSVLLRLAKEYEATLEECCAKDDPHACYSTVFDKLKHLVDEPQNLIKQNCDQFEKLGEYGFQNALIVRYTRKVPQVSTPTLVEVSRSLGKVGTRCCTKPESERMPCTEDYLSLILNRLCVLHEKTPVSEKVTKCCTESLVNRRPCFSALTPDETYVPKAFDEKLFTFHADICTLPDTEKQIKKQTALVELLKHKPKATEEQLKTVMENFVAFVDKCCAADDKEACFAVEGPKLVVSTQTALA
Sequence of Fibroblast growth factor 2 (Homo sapiens) (P09038 whole entry, looked up): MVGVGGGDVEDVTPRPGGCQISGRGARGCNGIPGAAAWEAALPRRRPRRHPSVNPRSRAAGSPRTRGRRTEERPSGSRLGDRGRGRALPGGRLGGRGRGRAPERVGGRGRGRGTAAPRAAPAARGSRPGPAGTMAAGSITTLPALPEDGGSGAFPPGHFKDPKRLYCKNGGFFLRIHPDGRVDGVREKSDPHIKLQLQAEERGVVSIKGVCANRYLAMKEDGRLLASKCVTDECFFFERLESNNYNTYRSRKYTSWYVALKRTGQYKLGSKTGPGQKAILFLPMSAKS
Sequence of Luciferin 4-monooxygenase (Photinus pyralis) (P08659 whole entry, looked up): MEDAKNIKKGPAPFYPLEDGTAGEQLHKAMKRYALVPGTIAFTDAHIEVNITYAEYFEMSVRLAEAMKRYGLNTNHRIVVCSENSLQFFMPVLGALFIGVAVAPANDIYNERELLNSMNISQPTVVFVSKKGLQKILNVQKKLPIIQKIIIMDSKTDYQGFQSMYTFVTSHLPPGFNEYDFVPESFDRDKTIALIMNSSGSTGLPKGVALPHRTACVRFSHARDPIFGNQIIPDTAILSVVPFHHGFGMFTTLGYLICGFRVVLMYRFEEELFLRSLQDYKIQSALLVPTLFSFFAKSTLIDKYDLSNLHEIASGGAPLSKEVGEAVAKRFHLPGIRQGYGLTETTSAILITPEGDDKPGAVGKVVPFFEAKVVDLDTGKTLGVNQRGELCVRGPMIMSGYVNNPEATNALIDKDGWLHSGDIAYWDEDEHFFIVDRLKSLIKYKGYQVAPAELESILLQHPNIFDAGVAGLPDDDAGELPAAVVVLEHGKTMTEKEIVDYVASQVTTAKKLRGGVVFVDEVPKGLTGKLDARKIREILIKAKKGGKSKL

In the case of `CO[C@H]1COC(=O)[C@H](C)COC(=O)[C@H](C)NC(=O)CC=C[C@H]1C`, the composite z-score in [1] is -0.642; in test [3], -0.131; in test [4], -0.0051; in [5], 0.0006; in [6], -0.429; in test [7], 0.352. The composite z-score in test [8] was 1.04; in test [9] it was 1.44; in [10] it was -0.581; in test [11] it was 0.0849; in test [12], -0.375; in [13], -0.315. Besides, the composite z-score in test [14] was -1.01; in test [15], 1.41; in test [16], 1.43; in test [18] it was 1.36; in test [19] it was -0.729. The composite Z-score in test [2] was 1.19 (inactive). The z-score in test [17] is 0.763; in test [20], -0.403 (inactive).

Turning to `CC(=O)OC[C@H]1O[C@H](CC=NOC[C@@H](O)COCc2ccco2)C=C[C@@H]1OC(C)=O`, the composite z-score is 0.037 in test [1]; 0.282 in test [3]; -0.0022 in test [4]; -0.287 in test [5]; -0.37 in [6]; -0.14 in test [7]. Further, the composite z-score in test [8] is 0.586; in test [9], 1.46; in test [10] it was -0.389; in test [11] it was 0.526; in test [12], -0.193; in test [13] it was 0.0925. The composite z-score was -0.629 in test [14]; 1.38 in test [15]; 1.54 in test [16]; 1.52 in [18]; -0.327 in test [19]. The composite Z-score in test [2] was 0.328 (inactive). In addition, the z-score in test [17] was 0.548; in test [20], 0.642 (inactive).

Consider `CC(C)(C)N1C(=O)[C@H]2[C@H]3[C@H](O)[C@H](O)CC(=NNC(=O)OCc4ccccc4)[C@@H]3CC[C@H]2C1=O`, for which the composite z-score in test [1] is 0.303; in test [3] it was 0.073; in test [4], -0.0515; in test [5], 0.0243; in test [6] it was 0.728; in test [7], 0.3. Further, the composite z-score in test [8] was found to be 0.692; in test [9], 0.397; in test [10], 0.87; in [11], 0.0938; in test [12], 0.486; in test [13] it was 0.32. In addition, the composite z-score in [14] was 0.459; in [15] it was 0.258; in test [16], 0.704; in [18], 0.34; in test [19], 0.433. Besides, the composite Z-score in [2] was -0.151 (inactive). For the same molecule, the z-score in test [17] was -0.202; in test [20], -0.728 (inactive).

For the molecule `COC(=O)[C@H](C)NC(=O)CCC1CC(OC(=O)NCCc2ccc(F)cc2)CC2(CCCC(COC(=O)NCCc3ccccc3OC)O2)O1` (stereo not given in full), the composite z-score in [1] was 0.335; in [3], -0.0288; in test [4], -0.0061; in [5], 0.244; in [6], 1.25; in test [7], 0.0635. For the same molecule, the composite z-score in [8] worked out at 1.29; in test [9] it was 0.559; in [10], 0.924; in [11], 0.706; in test [12] it was 1.12; in test [13] it was 0.0694. For the same molecule, the composite z-score in [14] turned out to be 0.733; in test [15], 1.18; in test [16], 0.591; in test [18], 0.554; in [19], 0.432. Moreover, in [2], the composite Z-score was 0.353 (inactive). Besides, the z-score was 0.625 in test [17] and 0.484 (inactive) in test [20].

As to `CC(CCN1CCCCc2nc(C)c(C)cc21)=NO[C@@H](C)c1cc(-c2c(C)cc(C)cc2C)no1`, the composite z-score is 0.335 in test [1]; -0.231 in test [3]; -0.0904 in [4]; -0.079 in test [5]; -0.257 in [6]; 0.197 in test [7]. The composite z-score in test [8] was -1.33; in [9], -0.734; in test [10], -1.84; in test [11], -0.335; in [12], -0.384; in test [13], 0.0796. Also, the composite z-score in test [14] was -0.317; in [15], -0.673; in test [16] it was -0.682; in test [18] it was -0.315; in test [19], -0.547. For the same molecule, in test [2], the composite Z-score was -0.0861 (inactive). Also, the values for the z-score in [17] and in test [20] were 1.91 and -1.49 (inactive), respectively.

For the molecule `CC(C)[C@@H](OCc1ccccc1)[C@H](C)C=NOC[C@@H](O)[C@H]1O[C@@H]2OC(C)(C)O[C@@H]2[C@H]1O`, the composite z-score is 0.0762 in [1]; -0.0014 in test [3]; -0.147 in test [4]; -0.0043 in test [5]; 0.223 in test [6]; 0.614 in test [7]. Also, the composite z-score in test [8] was 0.574; in test [9] it was 0.314; in test [10] it was 1.07; in [11], 2.33; in test [12], 0.387; in [13], 0.137. The composite z-score is 0.941 in [14]; 0.214 in test [15]; 0.635 in [16]; 0.768 in [18]; 0.234 in test [19]. The composite Z-score in test [2] was 0.528 (inactive). The z-score in test [17] is -0.958; in test [20], -0.587 (inactive).
